Test results taken from article PMC11995724, “Antibiotic target discovery by integrated phenotypic and activity-based profiling of electrophilic fragments” (Cell chemical biology, 2025).
Screen size: about 3,200 compounds; about 110 (3.4%) showed an effect of 50% or more. The list comes from a sample in which strong results are over-represented; it also holds similar structures and randomly drawn compounds.

Test system: T1, V. cholerae SAD30
T1 construct: SAD30
Design: species or system S. aureus MSSA476 (TSB) or V. cholerae SAD30 (LB); 384-well bacterial growth screen at 25 uM, OD600 relative to DMSO control
Conditions: relative growth, OD600, LB; 25 µM; inhibitor

| SMILES | % of control remaining [%] |
| --- | --- |
| CC(Cl)C(=O)N1N=C(c2ccc(Cl)cc2)CC1c1ccco1 (stereo not drawn) [5-H18, 2-chloro-1-[3-(4-chlorophenyl)-5-(furan-2-yl)-4,5-dihydro-1H-pyrazol-1-yl]propan-1-one] | 49.4273 |
| C=CC(=O)N(Cc1c(F)cc(C)cc1Cl)C1CCCOCC1 (stereo not drawn) [2-A13, N-[(2-chloro-6-fluoro-4-methylphenyl)methyl]-N-(oxepan-4-yl)prop-2-enamide] | 81.8585 |
| Cc1ccc(NC(=O)CCl)c([N+](=O)[O-])c1 [4-A07, 2-chloro-N-(4-methyl-2-nitrophenyl)acetamide] | 105.068 |
| N#CC(=Cc1ccccc1OC(F)F)C(=O)Nc1ccccc1Cl [9-M21, N-(2-chlorophenyl)-2-cyano-3-[2-(difluoromethoxy)phenyl]prop-2-enamide] | 89.5309 |
| CN(CCOc1ccc(Cl)cc1)C(=O)CCl [5-D16, 2-chloro-N-[2-(4-chlorophenoxy)ethyl]-N-methylacetamide] | 80.0252 |
| O=C(CCl)NCc1ccc(OC(F)(F)F)cc1 [6-G08, 2-chloro-N-{[4-(trifluoromethoxy)phenyl]methyl}acetamide] | 91.3072 |
| CN1C(=O)Cc2cc(C(=O)CCl)ccc21 [10-G07, 5-(2-chloroacetyl)-1-methyl-2,3-dihydro-1H-indol-2-one] | 54.3931 |
| C=CC(=O)N1CCC(C(=O)NCCC2(O)CCCOC2)CC1 (stereo not drawn) [2-B04, N-[2-(3-hydroxyoxan-3-yl)ethyl]-1-(prop-2-enoyl)piperidine-4-carboxamide] | 101.004 |
| Cc1ccc([N+](=O)[O-])cc1N1C(=O)C=CC1=O [10-O14, 1-(2-methyl-5-nitrophenyl)-2,5-dihydro-1H-pyrrole-2,5-dione] | 26.6511 |
| CCOc1ccc(C(=O)CCl)cc1 [10-F12, 2-chloro-1-(4-ethoxyphenyl)ethan-1-one] | 15.1179 |
| C=CC(=O)NCCCc1conc1C [2-N13, N-[3-(3-methyl-1,2-oxazol-4-yl)propyl]prop-2-enamide] | 87.88 |
| C=CC(=O)NC1(C(N)=O)Cc2ccccc2C1 [2-D15, 2-(prop-2-enamido)-2,3-dihydro-1H-indene-2-carboxamide] | 88.8063 |
| CC(C)Cn1c(N)c(C(=O)CCl)c(=O)[nH]c1=O [10-F08, 6-amino-5-(2-chloroacetyl)-1-(2-methylpropyl)-1,2,3,4-tetrahydropyrimidine-2,4-dione] | 101.305 |
| O=C(c1ccccc1)c1cc(Cl)ccc1N1C(=O)C=CC1=O [10-M16, 1-(2-benzoyl-4-chlorophenyl)-2,5-dihydro-1H-pyrrole-2,5-dione] | 57.9778 |
| C=CC(=O)NCC12CC3CC(CC(C3)C1)C2 [1-F17, N-[(adamantan-1-yl)methyl]prop-2-enamide] | 83.4081 |
